For seven molecules, growth results are on record in PubChem BioAssay (NCI).

Each structure is given as a SMILES string. About 83,000 compounds went through this panel and 20% of them were active in at least one assay; those are over-represented in the sample as a whole.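 Percent growth is the endpoint: 0 to 100 indicates growth inhibition (40 means 60% inhibition), 0 means no net growth, and negative values indicate cell death.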 Unmarked numbers belong to inactive results. Calls of active or inactive are those of the source. How the source made its calls: active means growth percent below 10; inactive means the rest.

Common to all, as to assay: NCI-60 one-dose screen, 48 h (100 = growth as untreated, 0 = no growth, -100 = all killed)
Holding throughout (details): 10 µM unless noted

For test [1], the system named is NCI-H226 lung.
Test [2] deals with NCI-H322M lung.
The test system of test [3] is HOP-62 NSCLC.
For test [4], the system named is NCI-H460 lung.
The test system of test [5] is HOP-92 NSCLC.
For test [6], the system named is NCI-H522 lung.
Test [7] has as its system A549/ATCC NSCLC.
Test [8] has as its system 786-0 renal.
For test [9], the system named is COLO 205 colon.
In test [10] the test system is DU-145 prostate.
Test [11] has as its system K-562 leukemia.
In test [12] the test system is MALME-3M melanoma.
Test [13] has as its system MDA-MB-231 breast.
Test [14] relates to RXF 393 renal.
Test [15] has as its system SF-268 CNS.
Test [16] has as its system SF-295 CNS.
Test [17] concerns SF-539 CNS.
In test [18] the test system is UACC-257 melanoma.
For test [19], the system named is M14 melanoma.

For `COC(=O)c1nc(-c2ccc(C)cc2)oc1N1CCOCC1`, the growth in test [1] is 94%; in test [2], 105%; in test [3], 98.3%; in test [4] it was 100%; in [5] it was 102%; in test [6] it was 90.7%. Besides, the growth is 88.4% in [7]; 82.3% in [8]; 111% in [9]; 98.1% in test [10]; 95.6% in [11]; 115% in test [12]. In addition, the growth in test [13] is 105%; in test [14], 89.6%; in test [15] it was 98.1%; in test [16], 99%; in test [17] it was 95.9%; in test [18] it was 100%. Besides, the growth in test [19] was 102%.
`N#Cc1c(-c2ccc(Cl)cc2)nc(NN=Cc2cccc(Cl)c2)nc1N1CCOCC1`: the growth is 91.6% in [1]; 88.7% in [2]; 92.7% in [3]; 91.6% in test [4]; 89.3% in [5]; 94.5% in test [6]. In addition, the growth is 81.9% in [7]; 70.1% in test [8]; 61% in [9]; 76% in test [10]; 35.1% in test [11]; 131% in test [12]. Also, the growth in test [13] was 90.6%; in test [14], 61.4%; in test [15], 90.3%; in [16], 102%; in test [17], 79.1%; in [18] it was 100%. For the same molecule, the growth in [19] was 84.6%.
Regarding `O=C1N/C(=N/N=C(c2ccccc2)c2ccccc2)S/C1=C\c1ccc(Br)cc1`, the growth in [1] was 84.7%; in test [2], 95%; in test [3], 98.1%; in test [4], 98.4%; in test [5] it was 92.3%; in [6], 69.6%. Besides, the growth in test [7] is 74.7%; in test [8], 98%; in [9], 104%; in [10], 107%; in test [11] it was 89.6%; in [12] it was 97.7%. In addition, the growth is 94.6% in [13]; 107% in [14]; 99.3% in test [15]; 96.1% in test [16]; 110% in [17]; 83.5% in test [18]. In addition, the growth in [19] was 91.8%.
Consider `O=C(CSc1nnc(-c2ccc(Cl)c(Cl)c2)n1-c1ccccc1)Nc1ccc(C(=O)/C=C/c2ccc(Cl)cc2)cc1`, for which the growth in test [1] is 89.1%; in test [2], 96.9%; in [3], 91.1%; in test [4], 99.5%; in [5], 80.7%; in [6] it was 64.7%. Besides, the growth is 68.9% in test [7]; 88.6% in test [8]; 93.3% in test [9]; 98.3% in test [10]; 81.9% in [11]; 94.6% in [12]. The growth in [13] was 86.5%; in test [14], 92.1%; in [15], 92.2%; in [16], 98.2%; in [17] it was 97.9%; in [18], 77.3%. In [19], the growth was 82.2%.
Regarding `C=CC(=O)Nc1ccc2ncnc(Nc3cccc(NS(=O)(=O)CCC)c3Cl)c2c1`, the growth is 15.8% in [2]; 67.3% in test [3]; 68.6% in test [4]; 35.1% in [5]; 17.8% in test [6]; 50.8% in [7]. The growth was 42.4% in [8]; 12% in test [9]; 37.8% in [10]; 67.2% in test [11]; 7.81% (active) in test [12]; 24.3% in test [13]. Moreover, the growth in test [14] is 15.1%; in [15], 48%; in [16] it was 72.9%; in test [17], 44.4%; in test [18], 5.07% (active); in test [19], 19.6%.
For the molecule `O=C(Nc1cccc(Cl)c1)Oc1c(Cl)c(Cl)c(Cl)c(Cl)c1Cl`, the growth was 83.8% in test [1]; 109% in [2]; 81.7% in test [3]; 101% in test [4]; 58.7% in [5]; 83.9% in test [6]. In addition, the growth in test [7] is 96.8%; in [8] it was 97.9%; in test [9], 101%; in [10], 95.6%; in test [11], 98.6%; in test [12] it was 101%. Moreover, the growth in test [13] is 94.3%; in [14], 117%; in test [15], 95.9%; in [16], 90%; in test [17] it was 95.3%; in [18] it was 110%. Further, in test [19], the growth is 97.3%.
On to `O=C1CC2C=CCN2C=C1NC(=O)c1ccccc1` (configuration not stated), for which the growth in test [1] was 102%; in [2], 99.8%; in [3], 114%; in test [4], 111%; in [5] it was 110%; in test [6], 104%. Further, the growth in test [7] is 92.6%; in [8], 98.5%; in test [9], 102%; in [10], 103%; in [11], 92.7%; in test [12], 93.9%. Further, the growth was 112% in [13]; 105% in test [14]; 98.7% in test [15]; 98% in [16]; 107% in test [17]; 99.8% in test [18]. Also, the growth in test [19] is 98.8%.
